Read-out in test [1]: TIMP metallopeptidase inhibitor 1 (TIMP1), TIMP1 (gene 7076)
Put plainly: BSK_MyoF_TIMP1: BioMAP Diversity Plus: MyoF Assay for TIMP metallopeptidase inhibitor 1 (TIMP1) Biomarker Activity (AID 2284269). The following applies: primary human lung fibroblasts. In short, it runs like this: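 TIMP-1 levels were determined by ELISA in human lung fibroblasts treated for 24 h. DMSO served as negative control and baseline for upward curve fitting.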

Read-out in test [2]: Intercellular Adhesion Molecule 1 (ICAM1), ICAM1 (gene 3383)
Put plainly: BSK_BE3C_ICAM1: BioMAP Diversity Plus: BE3C Assay for Intercellular Adhesion Molecule 1 (ICAM1) Biomarker Activity (AID 2284278). Conditions: primary human bronchial epithelial cells. Here is the method: BSK_BE3C is a cell-based, multiplexed-readout assay that uses bronchial epithelial cell, a human lung primary cell, with measurements taken at 24 hours after chemical dosing in a 96-well plate.BSK_BE3C_ICAM1 is an assay component measured in the BSK_BE3C assay. It measures ICAM-1 antibody related to regulation of gene expression using ELISA technology.Data from the assay component BSK_BE3C_ICAM1 was analyzed at the endpoint, BSK_BE3C_ICAM1, in the positive analysis fitting direction relative to DMSO as the negative control and baseline of activity. Using a type of binding reporter, gain or loss-of-signal activity can be used to understand protein changes. To generalize the intended target to other relatable targets, this assay endpoint is annotated to the 'cell adhesion molecules' intended target family, where the subfamily is 'Immunoglobulin CAM'.
(§1) The levels of cell surface (or secreted, indicated by the prefix "s") biomarker endpoints were measured by ELISA. Overt cytotoxicity to cells in confluent adherent cultures (all systems other than the BT system) was assessed by measuring total protein levels using sulforhodamine B (SRB) staining in parallel cultures at the time of biomarker measurements, indicated as SRB endpoints. For proliferation assays for adherent cell types, individual cell types are cultured at sub-confluence and relative cell numbers quantified by SRB staining at time points optimized for each system (48 h: 3C and CASM3C systems; 72 h: BT and HDF3CGF systems; 96 h: SAg system). SRB was performed by staining cells with 0.1% SRB after fixation with 10% TCA and reading wells at 560 nm.Viability and proliferation of PBMC (T cells) was quantified by Alamar Blue reduction for the SAg and BT systems. For PBMC viability (referred to as PBMC Cytotoxicity within the assay endpoint names), cells were plated (75,000/well in a 96-well plate) and then chemical samples added for 1 h before addition of activators, SEB and TSST-1 (20 ng/mL final concentration each). Cells were incubated for 90 h. Then, Alamar Blue (20 uL/well) (Invitrogen, Cat DAL1100) was added for 6 h, and the plates were read with a fluorescence microplate reader at 546/580 nm (excitation/emission). For PBMC proliferation, cells were plated and activated as above but incubated for only 16 h prior to addition of Alamar Blue. Plates were read after 6 h.

Read-out in test [3]: Interferon-inducible T-cell alpha chemoattractant (ITAC), CXCL11 (gene 6373)
Put plainly: BSK_BE3C_ITAC: BioMAP Diversity Plus: BE3C Assay for Interferon-inducible T-cell alpha chemoattractant (ITAC) Biomarker Activity (AID 2284279). The following applies: primary human bronchial epithelial cells. In short, it runs like this:
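The assay measures I-TAC levels by ELISA in human primary bronchial epithelial cell cultures 24 hours after chemical treatment. Values reflect signal increase over the DMSO baseline.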

Read-out in test [4]: Interleukin-8 (IL8), CXCL8 (gene 3576)
Put plainly: BSK_BE3C_IL8: BioMAP Diversity Plus: BE3C Assay for Interleukin-8 (IL8) Biomarker Activity (AID 2284280). Conditions: primary human bronchial epithelial cells. A digest of the protocol: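 IL-8 signal gain, normalised to DMSO vehicle, was scored after a 24 h chemical exposure of primary human bronchial epithelial cells, with detection by ELISA.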

Read-out in test [5]: Epidermal growth factor receptor (EGFR), EGFR (gene 1956)
Put plainly: BSK_BE3C_EGFR: BioMAP Diversity Plus: BE3C Assay for Epidermal growth factor receptor (EGFR) Biomarker Activity (AID 2284281). Conditions: primary human bronchial epithelial cells. In short, it runs like this: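 Compound is added to human bronchial epithelial cells, cells incubate 24 h, then EGFR is detected by ELISA. Values reflect positive-direction fitting relative to DMSO.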

Read-out in a further test: KRT18 (gene 3875)
Put plainly: BSK_BE3C_Keratin818: BioMAP Diversity Plus: BE3C Assay for Keratin 818 Biomarker Activity (AID 2284282). The following applies: primary human bronchial epithelial cells. A digest of the protocol: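 BE3C: human bronchial epithelial primary cells, 24 h exposure, Keratin 8/18 ELISA; DMSO = negative control/baseline; cytotoxicity by parallel SRB stain (0.1% SRB after 10% TCA fixation, 560 nm).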

Read-out in test [6]: Matrix Metallopeptidase 9 (MMP9), MMP9 (gene 4318)
Put plainly: BSK_BE3C_MMP9: BioMAP Diversity Plus: BE3C Assay for Matrix Metallopeptidase 9 (MMP9) Biomarker Activity (AID 2284283). Conditions: primary human bronchial epithelial cells. In short, it runs like this:
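Human primary bronchial epithelial cells exposed 24 h to compound. MMP9 quantified by ELISA. SRB total-protein staining of parallel cultures assesses cytotoxicity. Positive-direction fit relative to DMSO.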

Read-out in test [7]: Plasminogen activator inhibitor-1 (PAI1), SERPINE1 (gene 5054)
Put plainly: BSK_CASM3C_PAI1: BioMAP Diversity Plus: CASM3C Assay for Plasminogen activator inhibitor-1 (PAI1) Biomarker Activity (AID 2284284).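 Further: PAI-1 protein level measured by ELISA 24 h after dosing.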 The following applies: primary human coronary artery smooth muscle cells.

Read-out in test [8]: Monocyte Chemoattractant Protein-1 (MCP1), CCL2 (gene 6347)
Put plainly: BSK_hDFCGF_MCP1: BioMAP Diversity Plus: hDFCGF Assay for Monocyte Chemoattractant Protein-1 (MCP1) Biomarker Activity (AID 2284285). Conditions: primary human foreskin fibroblasts. As to the method:
BSK_hDFCGF is a cell-based, multiplexed-readout assay that uses foreskin fibroblast, a human skin primary cell, with measurements taken at 24 hours after chemical dosing in a 96-well plate.BSK_hDFCGF_MCP1 is an assay component measured in the BSK_hDFCGF assay. It measures MCP-1 antibody related to regulation of gene expression using ELISA technology.Data from the assay component BSK_hDFCGF_MCP1 was analyzed at the endpoint, BSK_hDFCGF_MCP1, in the positive analysis fitting direction relative to DMSO as the negative control and baseline of activity. Using a type of binding reporter, gain or loss-of-signal activity can be used to understand protein changes. To generalize the intended target to other relatable targets, this assay endpoint is annotated to the 'cytokine' intended target family, where the subfamily is 'chemotactic factor'.
as §1

Read-out in test [9]: Intercellular Adhesion Molecule 1 (ICAM1), ICAM1 (gene 3383)
Put plainly: BSK_hDFCGF_ICAM1: BioMAP Diversity Plus: hDFCGF Assay for Intercellular Adhesion Molecule 1 (ICAM1) Biomarker Activity (AID 2284287). Conditions: primary human foreskin fibroblasts. A digest of the protocol: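 Primary human foreskin fibroblasts (hDFCGF system) dosed with chemical; ICAM-1 quantified by ELISA at 24 h relative to DMSO. Parallel SRB total-protein staining to assess overt cytotoxicity.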

The structures appear in SMILES notation. “And” between values parts separate entries of the source, which are not always exact repeats. Identical values can stand only once. A structure can be active in one record and inactive in another. The source made the active and inactive calls. How the source made its calls: active means hit-call score of the fitted dose curve at least 0.9, where 1 is the maximum; inactive means score below 0.9.

Among the data in PubChem BioAssay (EPA / NIEHS) are outcome and AC50 values, retold here.

On to `IC(I)I`, for which the outcome in test [1] was inactive.
With `C=C(C)C(=O)OCCOCCOCCOC(=O)C(=C)C`, the outcome in test [1] was inactive.
Take `CC(=O)c1c(C)c([N+](=O)[O-])c(C(C)(C)C)c([N+](=O)[O-])c1C`: the outcome in test [1] was inactive.
On the same count and under the same terms, the same measure for `CC(C=O)Cc1ccc(C(C)(C)C)cc1` (centres undefined): “inactive”.
Consider `CCOC(=O)C(C#N)=C(c1ccccc1)c1ccccc1`, for which the outcome (in [2]; in test [3]; in [4]; in test [5]; in the test with KRT18 (gene 3875); in test [6]) was inactive. Further, the outcome in test [7], in test [8] and in test [9] was inactive.
With `C1=CC2C3C=CC(C3)C2C1` (centres undefined), the result in test [1] was inactive.
As a reminder, the AC50 is the midpoint of the concentration-response curve, whichever way the signal moves. As to `CC(=O)C1(C)CC2=C(CCCC2(C)C)CC1C` (centres undefined), the AC50 in test [1] was 20 µM (active).
On the same count and under the same terms, the same measure for `CCCCN(CCCC)C(=O)N(CCCC)CCCC`: 9.42 µM (active).
As for `CS(=O)(=O)c1ccc(C2=C(c3ccccc3)C(=O)OC2)cc1`, the outcome in [1] was inactive.
With `CC1(C)CCC[C@]2(C)[C@H]3CCO[C@]3(C)CC[C@@H]12`, the outcome (in [2]; in test [3]; in [4]; in test [5]; in the test with KRT18 (gene 3875); in test [6]) was inactive. Moreover, in test [7], the result was inactive. Also, the half-maximal activity concentration (AC50) is 27 µM (active) in test [4]; 33.1 µM (active) in test [5]; 30.8 µM (active) with KRT18 (gene 3875); 31.6 µM (active) in [6]; 30.6 µM (active) and 30.5 µM (active) in test [8]; 37.5 µM (active) and 37.8 µM (active) in test [9].
Consider `C[C@@H]1CCN(C(=O)[C@H](CCCN=C(N)N)NS(=O)(=O)c2cccc3c2NC[C@H](C)C3)[C@@H](C(=O)O)C1`, for which the result in test [1] was inactive.
Consider `O=C(Nc1ccc2c(O)c(N=Nc3ccc(N=Nc4ccc(S(=O)(=O)O)cc4)cc3)c(S(=O)(=O)O)cc2c1)c1ccccc1`, for which the outcome (in test [2]; in test [4]; in test [5]; with KRT18 (gene 3875); in test [6]; in [7]) was inactive. In addition, the result in test [8] and in test [9] was inactive. Besides, the AC50 in [3] was 30.4 µM (active) and 20 µM (active).
For `C=C(C)C(=O)OCC(CC)(COC(=O)C(=C)C)COC(=O)C(=C)C`, the AC50 in test [1] was 32.3 µM (active).
In the case of `Clc1cc(Cl)c(-c2c(Cl)c(Cl)cc(Cl)c2Cl)cc1Cl`, the result in test [1] was inactive.
For `CCCCCCC(CO)CCCC` (centres undefined), the AC50 was 20 µM (active) in test [2]; 30.9 µM (active) and 35 µM (active) in [8]; 35.6 µM (active) and 34.7 µM (active) in [9]. Also, the outcome (in test [2]; in test [3]; in test [4]; in test [5]; with KRT18 (gene 3875); in [6]) was inactive. Further, the result in test [7] was inactive.
Take `CC(CN=Cc1ccccc1O)N=Cc1ccccc1O` (centres undefined): the outcome (in test [2]; in test [3]; in test [4]; in [5]; with KRT18 (gene 3875); in test [6]) was inactive. For the same molecule, the outcome in [7], in [8] and in [9] was inactive.
Turning to `CCCCOC(=O)CCCCCCCC(=O)OCCCC`, the result in test [1] was inactive.
Turning to `O=CN1CCOCC1`, the outcome (in [2]; in test [3]; in test [4]; in [5]; in the test with KRT18 (gene 3875); in test [6]) was inactive. The outcome in test [7], in [8] and in test [9] was inactive.
For the molecule `C=CC(C)(O)CCC=C(C)C` (centres undefined), the outcome (in test [2]; in test [3]; in test [4]; in [5]; with KRT18 (gene 3875); in [6]) was inactive. Besides, the result in test [7], in test [8] and in test [9] was inactive.
Take `Cc1cc(CCC(=O)OCCOCCOCCOC(=O)CCc2cc(C)c(O)c(C(C)(C)C)c2)cc(C(C)(C)C)c1O`: the result in test [1] was inactive.
On to `c1ccc(CCc2ccccc2)cc1`, for which the AC50 in test [1] was 30.2 µM (active).
For the molecule `CN(C)C(=O)Nc1ccc(Oc2ccc(Cl)cc2)cc1`, the outcome in test [1] was inactive.
On the same count and under the same terms, the result for `CN(C)C(=S)SC(=S)N(C)C` reads “inactive”.
